This is a sample that favours compounds with a hit; in the whole collection about 3.8% have one here.
FGF22 binding – binders of human FGF22 protein, primary screen, FGF22 synaptogenesis inhibitor project, biophysical, thermal shift, single point. Fibroblast growth factor 22 (Homo sapiens), Q9HCT0. recombinant FGF22 thermal shift, SYPRO orange fluorescence; percent of sucrose octasulfate shift, DMSO zero. activity (Tm shift, normalised), % at 9.99 µM. 1.5% of 340,000 active. AID 651658, 2012;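 active = mean Tm shift, scaled 0 neutral to 100 positive control, at about 1.3% or above, every replicate too, limit read from the data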
ADAM17 inh – ADAM17 inhibitors, primary screen, biochemical, QFRET; inhibition, % at 6.95 µM; AID 720648, 2013; recombinant ADAM17, EDANS/DABCYL FRET peptide cleavage; 0.83% of 370,000 active; Disintegrin and metalloproteinase domain-containing protein 17 (Homo sapiens), P78536;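 active = inhibition above the mean of compounds lying between control limits plus 3 SD, set per campaign, cut at about 8.5% in these data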
Target sequence (P78536 215-824 limits assumed): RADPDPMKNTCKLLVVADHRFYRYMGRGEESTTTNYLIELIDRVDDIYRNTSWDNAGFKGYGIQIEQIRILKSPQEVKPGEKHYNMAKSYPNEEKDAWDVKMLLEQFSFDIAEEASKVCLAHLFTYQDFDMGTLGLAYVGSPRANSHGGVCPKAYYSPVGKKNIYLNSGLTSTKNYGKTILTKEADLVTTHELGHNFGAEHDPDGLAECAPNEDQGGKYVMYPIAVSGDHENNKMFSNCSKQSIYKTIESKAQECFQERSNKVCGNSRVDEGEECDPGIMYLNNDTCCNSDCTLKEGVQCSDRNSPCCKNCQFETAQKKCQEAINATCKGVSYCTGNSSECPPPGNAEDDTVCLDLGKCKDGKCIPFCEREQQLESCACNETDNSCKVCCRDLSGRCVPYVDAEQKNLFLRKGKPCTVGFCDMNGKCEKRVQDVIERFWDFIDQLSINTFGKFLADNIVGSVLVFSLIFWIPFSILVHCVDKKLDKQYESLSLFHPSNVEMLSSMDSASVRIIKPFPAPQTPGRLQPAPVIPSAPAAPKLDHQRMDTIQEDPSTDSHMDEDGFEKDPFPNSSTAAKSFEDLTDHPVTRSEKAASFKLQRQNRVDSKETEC
proKLK7 act – proKLK7 zymogen activators, primary screen, biochemical, fluorescence intensity. purified proKLK7, EDANS-DABCYL substrate fluorescence; 100% is mature enzyme control, 0% vehicle. AID 652039, 2013. 0.9% of 370,000 active. activation, % at 7 µM;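 active = activation above the mean of all tested compounds plus 3 SD, computed per campaign excluding outliers beyond control limits, cut at about 13% in these data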
ADAM10 inh – human ADAM10 inhibitors, primary screen, biochemical, QFRET, HTS; recombinant ADAM10, EDANS/DABCYL FRET peptide cleavage, 3 h; inhibition, % at 7 µM; 0.62% of 370,000 active; AID 720582, 2013;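 active = inhibition above a per-campaign cutoff equal to the mean of compounds falling between control-based bounds plus 3 SD, cut at about 20% in these data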
rRNA inh HTS – reduced GFP signal of wild-type E. coli, primary screen, bacterial rRNA inhibitor project, GFP/RFP fluorescence, OD600, single point. GFP signal change (wild-type ribosome), % (test concentration not listed). AID 720706, 2013. 1.6% of 350,000 active. E. coli WT GFP vs humanized-ribosome RFP mutants, 24 h; active compounds read low; DMSO median 0, no signal -100;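 active = significant combined selectivity score with lowered wild-type GFP, culture density cut under 30%, mutant RFP and density less affected; inactive = any of these conditions unmet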
Large screens that a line does not name were inactive.

Cn1c(=O)c2nc(Cl)c(-c3ccccc3)nc2n(C)c1=O	none
CC(C)OC(=O)CSc1nc2c(cc1C#N)CCCCC2	none
CO[C@@H]1CN(C)C(=O)c2cc(NC(=O)Nc3ccccc3)ccc2OC[C@H](C)N(C(C)=O)C[C@@H]1C	none (no result: ADAM17 inh, proKLK7 act, ADAM10 inh)
COCC(=O)N(C)C[C@@H]1Oc2cc(C3=CCCC3)ccc2S(=O)(=O)N([C@H](C)CO)C[C@@H]1C	none (no result: ADAM17 inh, proKLK7 act, ADAM10 inh)
CCO[C@H]1OC(C(=O)NCc2ccccc2)=C[C@@H](c2ccccc2)[C@@H]1CCCO	rRNA inh HTS -25
CC(=O)c1cccc(NC(=O)NCCc2ccc(Cl)cc2)c1	none
O=C(Nc1cccc(O)c1)c1ccc([N+](=O)[O-])cc1Cl	FGF22 binding 43.2
Cc1c(Cl)c(C(F)(F)F)nn1CC(=O)NCc1ccco1	FGF22 binding 42.9
COc1ccc(-c2cc(C(=O)N(C)Cc3cccc(OC)c3OC)c3ccccc3n2)cc1OC	rRNA inh HTS -28.0
Clc1ccc(C2=NNC(=NCc3ccc4c(c3)OCO4)SC2)cc1	ADAM17 inh 12
CCSC1=NCCN1S(=O)(=O)c1ccc2ccccc2c1	FGF22 binding 43.6, rRNA inh HTS -30.4
CC(C)[C@H](NC(=O)Nc1ccc(Oc2ccccc2)cc1)C(=O)O	none (no result: FGF22 binding, rRNA inh HTS)
N#Cc1nc(-c2ccccc2)oc1NCCCn1ccnc1	FGF22 binding 43.1
O=C(c1ccc(N2CCCC2)c([N+](=O)[O-])c1)N1CCc2ccccc2C1	none
CN1CCN(C(=O)C[C@@H]2CC[C@H]3[C@@H](COC[C@H](O)CN3CC3CCCC3)O2)CC1	none (no result: FGF22 binding, ADAM17 inh, proKLK7 act, ADAM10 inh)
Cc1nc2ccccc2c(=O)n1/N=C/c1cccs1	rRNA inh HTS -19.1
CC1CCCCC12NC(=O)N(CC(=O)Nc1ccccc1N1CCOCC1)C2=O (centres undefined)	FGF22 binding 43.5
COc1ccc(Nc2nc(C(=O)N3CCc4cc(OC)c(OC)cc4C3)cs2)cc1	rRNA inh HTS -39
O=C(Nc1ccccc1)N1CCN(c2nc(-c3ccccc3)ns2)CC1	rRNA inh HTS -30
CCOc1ccccc1NC(=O)C(OC(=O)c1ccccc1NS(=O)(=O)c1cccs1)c1ccccc1 (centres undefined)	none
CC(C)[C@@H](C)NC(=O)N(C)C[C@H]1OCc2ccccc2-c2ccccc2C(=O)N([C@H](C)CO)C[C@@H]1C	none (no result: ADAM17 inh, proKLK7 act, ADAM10 inh)
C#CCOCCOCCOCCNc1nc(N2CCOCC2)nc(N2CCN(C(=O)CCCCCCCCCCNC(=O)[C@H]([C@@H](C)CC)n3cc(CCCCN=C(N)N)nn3)CC2)n1	none
CC(C)[C@H](NC(N)=O)C(=O)Nc1ccc(Oc2ccccc2)cc1	FGF22 binding 43
C/C(=N\NC(=O)c1cccc(F)c1)c1cccc(NC(=O)c2ccc(F)cc2)c1	FGF22 binding 43 (no result: rRNA inh HTS)
C[C@@H]1CN([C@@H](C)CO)C(=O)c2cc(NC(=O)CCN3CCOCC3)ccc2O[C@H]1CN(C)C(=O)Nc1cccc2ccccc12	none (no result: ADAM17 inh, proKLK7 act, ADAM10 inh)
COc1ccc(CC(=O)NC(C)CCc2ccccc2)cc1OC (centres undefined)	none
CCn1c(=O)cc(N2CCOCC2)[nH]c1=O	FGF22 binding 43.0
CCC(=O)Nc1ccc2c(c1)OC[C@H](C)N(CC1CC1)C[C@H](C)[C@@H](OC)CN(C)C2=O	none (no result: FGF22 binding, ADAM17 inh, proKLK7 act, ADAM10 inh)
CC1CCCN(Cc2c(C(=O)N3CCc4ccccc4C3)nc3ccc(Cl)cn23)C1 (centres undefined)	rRNA inh HTS -25
CC1(C)COC2(OC1)C(=O)N(CN1CCOCC1)c1ccccc12	FGF22 binding 42.9
NC(=O)COc1ccc(Nc2nnc(-c3ccc(O)cc3)c3ccccc23)cc1	rRNA inh HTS -25.2
CCN(C[C@H]1N[C@@](C)(C(=O)OC)[C@H]2C(=O)N(C)C(=O)[C@@H]12)C(C)=O	FGF22 binding 43.5
O=C(Oc1c(Br)cc([N+](=O)[O-])cc1Br)c1cccnc1	FGF22 binding 44
CO[C@H]1CN(C)C(=O)c2ccc(NS(=O)(=O)c3ccccc3)cc2OC[C@@H](C)N(Cc2nccs2)C[C@H]1C	none (no result: ADAM17 inh, proKLK7 act, ADAM10 inh)
COC(=O)C[C@@H]1C[C@@H]2c3cc(NC(=O)Nc4ccc(C(F)(F)F)cc4)ccc3O[C@@H]2[C@@H](CO)O1	none (no result: FGF22 binding, ADAM17 inh, proKLK7 act, ADAM10 inh)
C[C@H](CO)N1C[C@H](C)[C@@H](CN(C)S(=O)(=O)c2cn(C)cn2)Oc2ccc(NS(=O)(=O)c3ccc(Cl)cc3)cc2CC1=O	none (no result: ADAM17 inh, proKLK7 act, ADAM10 inh)
C[C@@H]1CCCCO[C@@H](CN(C)S(=O)(=O)c2cccs2)[C@@H](C)CN([C@H](C)CO)C(=O)c2cc(NC(=O)NC3CCCCC3)ccc2O1	none (no result: ADAM17 inh, proKLK7 act, ADAM10 inh)
COc1ccc(NC(=O)COC(=O)CC2Sc3ccccc3NC2=O)cc1 (centres undefined)	none
O=C(C[C@H]1CC[C@@H](NC(=O)NC2CCCCC2)[C@@H](CO)O1)NCc1ccccc1	none (no result: ADAM17 inh, proKLK7 act, ADAM10 inh)
CC(=O)Nc1ccc2c(c1)C(=O)N(C)C[C@@H](C)[C@@H](CN(C)C(=O)NC(C)C)O2	none (no result: FGF22 binding, ADAM17 inh, proKLK7 act, ADAM10 inh)
O=C(NNc1nc2c(F)cccc2s1)c1cc(=O)c2ccccc2o1	rRNA inh HTS -50.9
Clc1ccc(C2CC(c3cccs3)n3ncnc3N2)cc1 (centres undefined)	rRNA inh HTS -41
COCCCNc1ccn2nc(-c3cccc(Cl)c3)cc2n1	none
C[C@@H]1CN([C@@H](C)CO)C(=O)c2cc(C#CCc3ccccc3)cnc2O[C@@H]1CN(C)Cc1cccnc1	none (no result: ADAM17 inh, proKLK7 act, ADAM10 inh)
COc1ccc(S(=O)(=O)Nc2ccc3c(c2)[C@@H]2C[C@@H](CC(=O)O)O[C@@H](CO)[C@@H]2O3)cc1	none (no result: ADAM17 inh, proKLK7 act, ADAM10 inh)
CCCCCCCCN1N=N[C@H]2[C@H]1[C@@H]1C[C@H]2N(C(=O)OC(C)(C)C)O1	rRNA inh HTS -32
Cc1cc(O)c(N)c(C)c1Cl	FGF22 binding 43.1
Cc1ccc(C(=O)NCC#N)cc1	none
COc1ccc2cc(S(=O)(=O)c3ccccc3)c(=O)oc2c1	none
O=C(C1CC1)N1CC2(C1)[C@H](c1ccccc1)[C@H](CO)N2Cc1cncnc1	none (no result: ADAM17 inh, proKLK7 act, ADAM10 inh)
Cn1c(NC(=O)c2ccc(Cl)cc2)cc(=O)n(C)c1=O	FGF22 binding 43.6
CN(C)CC(=O)Nc1ccc2c(c1)[C@@H]1C[C@@H](CC(=O)NC3CCCC3)O[C@@H](CO)[C@@H]1O2	none (no result: ADAM17 inh, proKLK7 act, ADAM10 inh)
COc1cccc(NC(=O)NCCc2ccc(Cl)cc2)c1	rRNA inh HTS -23.9
COC(=O)Nc1cc(C(=O)c2ccc(Cl)cc2Cl)c[nH]1	rRNA inh HTS -46.5
c1ccc(Nc2ccc(NCCc3c[nH]c4ccccc34)cc2)cc1	rRNA inh HTS -24

From PubChem BioAssay
